From PubChem BioAssay
DT40 TDP1 CPT: qHTS for Inhibitors of human tyrosyl-DNA phosphodiesterase 1 (TDP1): qHTS in cells in presence of CPT | chicken DT40 Tdp1-/-;hTDP1 cells + 20 nM CPT, ATP luminescence, 48 h | AID 686979, 2013 | Potency, µM (top dose mostly 46.2 µM), without a hit: top-dose activity change, negative = growth inhibition, most hits filed as inhibitors | 12% of 420,000 active; note: potency is the fitted concentration of half-maximal effect; nearly all actives have a fitted effect of over 55% in size
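Cell growth measured by CellTiter-Glo luminescence after a minimum 48 h, 37 C compound exposure with 20 nM CPT in Tdp1-knockout DT40 cells stably expressing hTDP1, seeded 400/well; qHTS titration format.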
IL1B secr inh: qHTS for Inhibitors of Inflammasome Signaling: IL-1-beta AlphaLISA Primary Screen; THP-1 LPS/ATP IL-1B secretion, AlphaLISA, 16 h; stronger effect = lower value; activity change, % at 57.5 µM; 4.7% of 360,000 active; AID 743279, 2014; in the data active = activity change below about -50%; inconclusive = mostly about -30% to -49%
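Secreted IL-1B measured by AlphaLISA bead assay after 16 h compound exposure of THP-1 cells; compounds (final up to 57.5 uM) added 1 h before LPS (250 ng/mL) and ATP (1.25 mM) stimulation; lower signal means less secretion.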
HT1080NT lethal: qHTS for induction of synthetic lethality in tumor cells producing 2HG: qHTS for the HT-1080-NT fibrosarcoma cell line; HT-1080-NT fibrosarcoma viability, CellTiter-Glo ATP luminescence, 48 h; Potency, µM (top dose mostly 46.1 µM), for the others: top-dose activity, negative = less viability, usual class: cytotoxic; 1.6% of 360,000 active;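 note: NT is the 2HG producing partner of a matched IDH1 knockdown line; potency is the fitted concentration of half-maximal effect; 0% = DMSO-treated cells and -100% = media-only wells without cells; nearly all actives have a fitted effect of over 55% in size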
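HT-1080-NT; 750 cells/well; 5% FBS RPMI; 48 h compound, 37 degrees C; CellTiter-Glo luminescence; curve fitting and curve-class assignment.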
ALOX12 inh: Primary qHTS assay for inhibitors of human arachidonate 12S-lipoxygenase (ALOX12): Round 2 | Polyunsaturated fatty acid lipoxygenase ALOX12 (Homo sapiens), P18054 | purified 12hLO, xylenol orange hydroperoxide absorbance | Potency, µM (doses to about 108 µM), for the others: top-dose activity change, negative = inhibition, usual class: inhibitors | 1.1% of 580,000 active; note: potency is the fitted concentration of half-maximal effect
Target sequence (P18054 whole entry, looked up): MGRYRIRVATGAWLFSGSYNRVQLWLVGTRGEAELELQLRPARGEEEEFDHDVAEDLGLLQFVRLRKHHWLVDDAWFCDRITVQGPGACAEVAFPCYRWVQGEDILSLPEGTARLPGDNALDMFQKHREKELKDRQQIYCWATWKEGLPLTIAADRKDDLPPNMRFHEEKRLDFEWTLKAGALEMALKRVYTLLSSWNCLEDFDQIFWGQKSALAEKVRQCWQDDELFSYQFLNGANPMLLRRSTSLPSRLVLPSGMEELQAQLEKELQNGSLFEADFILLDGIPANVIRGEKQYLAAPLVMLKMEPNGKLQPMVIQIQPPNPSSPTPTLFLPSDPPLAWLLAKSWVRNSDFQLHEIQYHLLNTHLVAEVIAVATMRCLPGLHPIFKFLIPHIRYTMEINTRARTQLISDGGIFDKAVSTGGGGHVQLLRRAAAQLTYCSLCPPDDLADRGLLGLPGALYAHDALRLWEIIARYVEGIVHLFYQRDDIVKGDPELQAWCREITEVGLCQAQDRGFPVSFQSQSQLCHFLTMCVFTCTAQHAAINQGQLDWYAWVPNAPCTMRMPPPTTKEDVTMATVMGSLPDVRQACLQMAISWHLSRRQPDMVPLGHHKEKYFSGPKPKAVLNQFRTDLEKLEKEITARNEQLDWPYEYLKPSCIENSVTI
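Hydroperoxide product was detected by ferrous iron/xylenol orange as the 573 to 405 nm absorbance ratio. Arachidonic acid at 40 uM (final) was turned over for 30 min at room temperature by 150 nM human 12hLO, pH 7.0 Hepes buffer, after 15 min compound preincubation.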
TDP1 cell noCPT: qHTS for Inhibitors of human tyrosyl-DNA phosphodiesterase 1 (TDP1): qHTS in cells in absence of CPT; Potency, µM (top dose mostly 46.2 µM), without a hit: at the top dose activity change, negative = growth inhibition, actives largely listed as inhibitors; DT40 Tdp1-/- hTDP1 cells, no CPT, ATP luminescence, 48 h; 15% of 420,000 active; note: potency is the fitted concentration of half-maximal effect; nearly all actives have a fitted effect of over 55% in size
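DT40 Tdp1-/-;hTDP1 cells, no CPT (DMSO vehicle only), 400 cells/well; compounds pin-transferred; ≥48 hr, 37 °C; CellTiter-Glo 30 min RT dark, luminescence read.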
HT1080 IDH1KD tx: qHTS for induction of synthetic lethality in tumor cells producing 2HG: qHTS for the HT-1080-IDH1KD cell line | Potency, µM (titrated, usually from 46.1 µM), without a hit: at the top dose activity, negative = toxicity, most hits filed as cytotoxic | 2% of 360,000 active | HT-1080 IDH1 knockdown viability, ATP luminescence, 48 h | AID 686971, 2013;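 note: potency is the fitted concentration of half-maximal effect; 0% = DMSO wells and -100% = cell-free medium wells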
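Viability of IDH1-knockdown HT-1080 fibrosarcoma cells was assessed by CellTiter-Glo after 48 h at 37 °C with titrated compound; concentration-effect curves were classified by fit quality and response size.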
* marks the source's active call; other numbers are inactive results; i = inactive; ? = inconclusive; . = not tested or not shown; [ ] = another dose, or the depositor's remark. Shown is part of a subset that was picked to be rich in hits. Unless noted, calls come from the whole dose curve; as a rule, active = well fitted curve in the direction sought with a large enough effect; inconclusive = small, poorly fitted or top-dose-only effect, or another doubt; inactive = no such curve, though single readings can be large; an effect the other way counts as inactive or inconclusive. Unless noted, % is set by controls: 0 for no effect and ±100 for the full control effect.

SMILES | DT40 TDP1 CPT | IL1B secr inh | HT1080NT lethal | ALOX12 inh | TDP1 cell noCPT | HT1080 IDH1KD tx
C[n+]1ccc(/C=C/c2ccc(F)cc2)c2ccccc21 | 8.9µM* | . | . | . | 13µM* | .
CC[C@H]1CN(S(C)(=O)=O)CC[C@H]1CC(=O)NCCSC | . | . | . | -19%[176 µM] | . | .
O=c1c2cc3c(cc2[nH]c(=S)n1C1CCN(Cc2ccccc2)CC1)OCO3 | 26µM* | 13 | -6% | -9% | ? | 9%
CCN(CC)c1ccc(C=Nc2ccc(Br)c(Cl)c2)cc1 | . | . | . | 32% | . | .
COc1ccc(Nc2nc(N)nc(CSc3nc4cc(OC)ccc4s3)n2)cc1 | 12µM* | . | . | ? | 15µM* | .
CN1CSC2=C(C#N)C(c3cccc(OCc4ccccc4)c3)CC(=O)N2C1 (centres undefined) | 21µM* | 12 | ? | -12% | ? | -1%
Cc1cc2cc(C)c3nnc(SCC(=O)NCc4ccco4)n3c2cc1C | ? | -66* | -23% | 15% | ? | 2%[9.24 µM]
CC(=O)NC(C)(c1ccccc1)c1nc(-c2ccncc2)cs1 (centres undefined) | -8% | 3 | 19% | -12% | -20% | 5%
COc1ccc(NC(=O)c2ccc3[nH]c(C)c(C)c3c2)c(OC)c1 | 23µM* | -6 | -4% | 13% | 18µM* | -20%
O=C1CCCC2=C1C(c1ccccc1Cl)CC(=O)N2c1ccc(F)cc1F (centres undefined) | . | . | . | 4% | . | .
O=C1CCC[C@@H]2C[C@@]3(C[C@@H]4CCN1[C@H]24)Nc1ccccc1NC3=NC1CCCCC1 | -26% | . | . | . | -25% | .
COc1ccc(CCNC(=O)C(C)C)cc1 | . | . | . | -36% | . | .
COCCCN(C(C)=O)c1nc(-c2ccc(OC)cc2)cs1 | 15µM* | 26 | -29% | -9% | ? | -22%
O=C(c1ccccc1)c1ccc(NCCCn2ccnc2)c([N+](=O)[O-])c1 | -29% | -74* | -24% | -19% | ? | -21%
CCC(=O)Nc1ccc2nc(SCc3ccc(F)c4ccccc34)sc2c1 | . | . | . | -17% | . | .
Cc1cc(C)cc(-n2ncc3c(NCC4CCCO4)ncnc32)c1 (centres undefined) | . | . | . | 34% | . | .
CC1=NN(C(=O)CSCc2ccccc2Cl)C(O)(C(F)(F)F)C1 (centres undefined) | . | . | . | 7% | . | .
O=C(C[C@H]1C/C=C\CC[C@@H](Cc2ccc(F)cc2)C(=O)OC[C@H]2CCCN2C1=O)N[C@@H](CO)Cc1ccccc1 | ? | -20 | -28% | ? | 15µM* | -1%
COc1ccc(C(=O)n2c(-c3ccco3)nc3ccccc32)cc1 | 6.5µM* | -6 | ? | -16%[57.4 µM] | 4.1µM* | 5.8µM*
O=C(OCC1OC(n2ncc(=O)[nH]c2=O)C(OC(=O)c2ccccc2)C1OC(=O)c1ccccc1)c1ccccc1 (centres undefined) | 16µM* | 6 | -5% | -10% | ? | -1%
O=C(Nc1ccc(C(F)(F)F)cc1)N1CCN(c2ccnc3cc(Cl)ccc23)CC1 | 23µM* | -65* | ? | 98% | 16µM* | 29µM*
CCc1cc(=O)oc2c3c(cc(OCC(=O)NCc4cccnc4)c12)OC(C)(C)CC3 | ? | -1 | -3% | -11% | 21µM* | -3%
COc1ccc(C)cc1NC(=O)CNC(=O)CNc1ccc(F)c(NC(C)=O)c1 | . | . | . | -14% | . | .
CC(C)(C)c1ccc(C(=O)Nc2ccc(C(=O)N3CCCC3)cc2)cc1 | 21µM* | -2 | -4% | -14% | 23µM* | -21%
CCN(CC)c1ccc(NC(=O)c2cc(OC)cc(OC)c2)c(C)c1 | 1.3µM* | 7 | 3.7µM* | -12% | 1.3µM* | 4.6µM*
SMILES | DT40 TDP1 CPT | IL1B secr inh | HT1080NT lethal | ALOX12 inh | TDP1 cell noCPT | HT1080 IDH1KD tx
O=C(Cn1c(=O)oc2ccccc21)NCC1Cn2cccc2C(=O)N1Cc1cccnc1 (centres undefined) | . | . | . | 62% | . | .
CN(C)Cc1c(O)ccc2ccccc12 | ? | 0 | 3% | 0% | ? | -3%
CNC(=O)C(=O)NCC(c1ccc2c(c1)OCO2)N1CCOCC1 (centres undefined) | 1% | . | . | -2% | 2% | .
O=C(CCc1ncc(-c2ccc(F)cc2F)o1)NCc1ccco1 | . | . | . | -10% | . | .
O=C(NCc1ccccc1OC(F)(F)F)C1CCN(S(=O)(=O)/C=C/c2ccccc2)CC1 | . | . | . | 3% | . | .
CN(c1ccccc1)S(=O)(=O)c1ccc(C(=O)Nc2cccc(S(=O)(=O)N3CCOCC3)c2)cc1 | 7.3µM* | -12 | -16% | -5% | 7.3µM* | -22%
CCN(c1ccccc1)S(=O)(=O)c1ccc(C(=O)Nc2nnc(C3CC3)o2)cc1 | 21µM* | 80 | ? | -4% | 18µM* | ?
COC(=O)c1ccccc1NC(=O)/C=C/c1cc(OC)c(OC)c(OC)c1 | 21µM* | -85* | -4% | 0% | 21µM* | -8%
CCOc1ccc(NC(=O)C2CCN(S(=O)(=O)c3ccc4c(c3)CC(C)N4C(C)=O)CC2)cc1 (centres undefined) | ? | 52 | -3% | ? | ? | -8%
COc1ccc(OC)c2c(=O)cc(C(=O)O)[nH]c12 | 5% | -6 | 10% | ? | 1% | 7%
COC(=O)[C@@]12CCCN1[C@H](c1ccc(-c3ccccc3)c(OC)c1)[C@H]1C(=O)N(C)C(=O)[C@H]12 | ? | 7 | 6% | 13µM* | -29% | 5%
C/C(=N\NC(=S)NC(C)C)c1ccccc1OC(F)F | 2.9µM* | 18 | 18% | -172% | 3.3µM* | 16%
CCCN(CCOC)Cc1ccc(C#N)cc1 | . | . | . | 0% | . | .
COc1ccc(-c2noc([C@@H]3C[C@@H](O)CN3Cc3cccc(C#N)c3)n2)cc1 | . | . | . | 1%[176 µM] | . | .
O=C(NCc1ccccc1)c1ccc(Cl)c(S(=O)(=O)N2CCCC2)c1 | -23% | ? | 0% | ? | 18µM* | 0%
